High-throughput results (PubChem)
CYP2C9 inhib – blocks human cytochrome P450 2C9 | AID 777 | inhibition, % at 5 µM | CYP2C9 Supersomes, luciferin-H conversion, luminescence | hit rate 20% among 96,000;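 active means blocking of liver enzyme CYP2C9 beyond about 50% at 5 µM, limit read from the data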
CYP2C19 activ – cytochrome P450 2C19 (human) activation; P33261; recombinant CYP2C19, luciferin-H EGE luminescence; active compounds read high; 0 = fully inhibited enzyme, 1 = untreated enzyme; activation factor at 5 µM; 96,000 tested, under 10 active; AID 1025;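 active means activation factor of at least 2 at 5 µM in the primary screen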;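 further: 0 = wells with 2.5 mM tranylcypromine and 1 = vehicle-only wells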
sEH inh – inhibitors of human soluble epoxide hydrolase | recombinant human sEH enzymatic activity assay | inhibition, % at 2 µM | hit rate 0.34% among 91,000 | AID 707; in the data active means inhibition above about 80%
Target sequence (P34913 whole entry, looked up): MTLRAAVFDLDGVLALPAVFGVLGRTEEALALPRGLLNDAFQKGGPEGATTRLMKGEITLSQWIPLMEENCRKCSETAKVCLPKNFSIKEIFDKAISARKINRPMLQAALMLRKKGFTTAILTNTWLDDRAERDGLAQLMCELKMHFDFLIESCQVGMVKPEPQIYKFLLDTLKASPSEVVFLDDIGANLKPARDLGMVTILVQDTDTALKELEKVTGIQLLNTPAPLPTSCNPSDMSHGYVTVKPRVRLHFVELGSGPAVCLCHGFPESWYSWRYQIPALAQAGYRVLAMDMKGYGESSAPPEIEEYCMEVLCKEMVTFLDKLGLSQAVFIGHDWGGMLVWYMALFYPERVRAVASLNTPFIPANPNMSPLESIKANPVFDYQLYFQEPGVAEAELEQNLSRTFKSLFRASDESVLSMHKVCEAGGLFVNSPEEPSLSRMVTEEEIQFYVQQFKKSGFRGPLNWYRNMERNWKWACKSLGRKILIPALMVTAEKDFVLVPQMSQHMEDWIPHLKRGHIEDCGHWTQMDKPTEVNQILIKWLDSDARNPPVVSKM
CYP2C9 act – activators of human CYP2C9. P11712. recombinant CYP2C9, luciferin-H conversion, luminescence; active compounds read high; factor 1 = untreated enzyme, 0 = blocked. activation factor at 5 µM. hit rate 1.4% among 96,000;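 active means activation factor of 2 or more for CYP2C9 at a 5 µM dose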;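 further: 0 = sulfaphenazole-blocked wells and 1 = vehicle-only wells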
sEH activator – activators of human soluble epoxide hydrolase. purified human sEH enzymatic activity, activator screen. activation, % at 2 µM. hit rate 0.04% among 91,000. AID 717; in the data active means activation above about 37%
CYP2C19 inhib – human CYP2C19 inhibition | P33261 | CYP2C19 Supersomes, luciferin-H EGE luminescence, 30 min | inhibition, % at 5 µM | hit rate 21% among 96,000 | AID 778;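 active means CYP2C19 inhibition above a set limit at 5 µM in the primary screen, cut at about 50% in these data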;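 further: plate controls were negative control wells for no effect and 2.5 mM tranylcypromine positive control for full effect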
Numbers without * were called inactive. The list is not random: actives were taken first. Their share in the collection is about 27%.

What do the screens show for `CCOC(=O)C1CCCN(S(=O)(=O)c2c(C)c(C)cc(C)c2C)C1` (configuration not stated)?
CYP2C9 inhib: -35; CYP2C19 activ: 0.1; sEH inh: -8; CYP2C9 act: 1.4; sEH activator: 8; CYP2C19 inhib: 87*

What do the screens show for `O=CNCC(=O)NC1CCCCCC1`?
CYP2C9 inhib: 11; CYP2C19 activ: 1; CYP2C9 act: 0.9; CYP2C19 inhib: 3

How did COc1ccc(C(=O)CSc2nc(N)nc(SC)c2C#N)cc1 do in these assays?
CYP2C9 inhib: 27; CYP2C19 activ: 0.8; sEH inh: -30; CYP2C9 act: 0.7; sEH activator: 33; CYP2C19 inhib: 25

What do the screens show for `COc1cc(OC)cc(C(=O)NN2CCCCC2)c1`?
CYP2C9 inhib: -15; CYP2C19 activ: 1.1; sEH inh: -24; CYP2C9 act: 1.2; sEH activator: 24; CYP2C19 inhib: -9

How did O=c1oc2ccccc2c2c1C(c1ccc(Cl)cc1)Nc1ccc3ccccc3c1-2 (configuration not stated) do in these assays?
CYP2C9 inhib: 5; CYP2C19 activ: 1; sEH inh: -10; CYP2C9 act: 0.9; sEH activator: 11; CYP2C19 inhib: 2

How did COc1ccccc1N(CC(=O)NC1CCCCC1)S(C)(=O)=O do in these assays?
CYP2C9 inhib: 15; CYP2C19 activ: 0.7; sEH inh: 10; CYP2C9 act: 0.9; sEH activator: -10; CYP2C19 inhib: 27

How did Cc1ccccc1Cn1c(=O)n(CCCC(=O)NCc2ccco2)c(=O)c2sccc21 do in these assays?
CYP2C9 inhib: 94*; CYP2C19 activ: 0.1; sEH inh: 3; CYP2C9 act: 0.1; sEH activator: -5; CYP2C19 inhib: 89*

How did Cc1noc(C)c1COC(=O)[C@H](C)NS(=O)(=O)c1ccc(Cl)c(Cl)c1 do in these assays?
CYP2C9 inhib: 62*; CYP2C19 activ: 0; sEH inh: -9; CYP2C9 act: 0.4; sEH activator: 8; CYP2C19 inhib: 98*

Results for Cc1cc([N+](=O)[O-])cnc1NC(C)c1ccccc1 (configuration not stated) ?
CYP2C9 inhib: 50; CYP2C19 activ: 0.4; sEH inh: -14; CYP2C9 act: 0.5; sEH activator: 13; CYP2C19 inhib: 65*

How did CC(C)(C)SCCNC(=O)c1ccccc1 do in these assays?
CYP2C9 inhib: 22; CYP2C19 activ: 0.4; sEH inh: 21; CYP2C9 act: 0.8; sEH activator: -21; CYP2C19 inhib: 62*

Results for COC(=O)c1ccc(OCC(=O)Nc2nn(-c3ccccc3)nc2C(N)=O)cc1 ?
CYP2C9 inhib: 0; CYP2C19 activ: 1.1; CYP2C9 act: 1; CYP2C19 inhib: -7

How did O=C(Nc1ccc(Cl)cc1)N1CCN(c2ccccc2)CC1 do in these assays?
sEH inh: 43; sEH activator: -41

Results for COCCOC(=O)C1=C(C)N=C2SCCC(=O)N2C1c1ccc(OC(=O)c2ccco2)cc1 (configuration not stated) ?
CYP2C9 inhib: 73*; CYP2C19 activ: 0.3; sEH inh: 2; CYP2C9 act: 0.3; sEH activator: 2; CYP2C19 inhib: 73*

What do the screens show for `CC(=O)N1CCc2cc(S(=O)(=O)NC(Cc3ccccc3)C(=O)NC3CCCCCC3)ccc21` (configuration not stated)?
CYP2C9 inhib: 53*; CYP2C19 activ: 0.7; sEH inh: 8; CYP2C9 act: 0.5; sEH activator: -10; CYP2C19 inhib: 35

How did Cc1nonc1NC(=O)c1ccc(Cl)c(S(=O)(=O)N2CCCCC2)c1 do in these assays?
CYP2C9 inhib: -18; CYP2C19 activ: 0.3; sEH inh: 14; CYP2C9 act: 1.2; sEH activator: -16; CYP2C19 inhib: 68*

How did Cc1cc(C)n(-c2nc(SCC(=O)Nc3nccs3)c3c4c(sc3n2)COC(C)(C)C4)n1 do in these assays?
CYP2C9 inhib: 77*; CYP2C19 activ: 0.6; sEH inh: -5; CYP2C9 act: 0.2; sEH activator: 2; CYP2C19 inhib: 38

How did CC(C)(C)n1ncc2c(=O)n(CC(=O)Nc3ccc4c(c3)OCCO4)cnc21 do in these assays?
CYP2C9 inhib: 15; CYP2C19 activ: 1.1; sEH inh: 1; CYP2C9 act: 0.9; sEH activator: -4; CYP2C19 inhib: -7

How did Cc1c(C(=O)OC(C)C)nnn1-c1nonc1N do in these assays?
sEH inh: 5; sEH activator: -4

How did COC(=O)Cc1cc(OC)c(OC)cc1Cc1cc(OC)c(OC)cc1CC(=O)OC do in these assays?
CYP2C9 inhib: 25; CYP2C19 activ: 0.1; sEH inh: -7; CYP2C9 act: 0.8; sEH activator: 7; CYP2C19 inhib: 88*

Results for COc1ccc2[nH]c(C)c(C(=O)CN3CCN(C(=O)c4ccco4)CC3)c2c1 ?
CYP2C9 inhib: 15; CYP2C19 activ: 0.8; sEH inh: -8; CYP2C9 act: 0.8; sEH activator: 9; CYP2C19 inhib: 20

Results for Cc1ccc(S(=O)(=O)Nc2ccccc2F)cc1C(=O)NCCCN1CCCC1=O ?
CYP2C9 inhib: 4; CYP2C19 activ: 1.1; sEH inh: 10; CYP2C9 act: 1; sEH activator: -8; CYP2C19 inhib: -7

How did COc1ccccc1NC(=O)CSc1nnc(-c2ccc(C)cc2)o1 do in these assays?
CYP2C9 inhib: -1; CYP2C19 activ: 1; sEH inh: 2; CYP2C9 act: 1; sEH activator: -3; CYP2C19 inhib: -1

How did COc1ccccc1-c1cc(C(=O)Nc2ccc(F)cc2F)no1 do in these assays?
CYP2C9 inhib: -49; CYP2C19 activ: 0.9; sEH inh: -2; CYP2C9 act: 1.5; sEH activator: 4; CYP2C19 inhib: 14

Results for CCOC(=O)c1cnc(SCc2nc(N)nc(Nc3ccccc3)n2)nc1N ?
CYP2C9 inhib: 84*; CYP2C19 activ: 0.3; sEH inh: -4; CYP2C9 act: 0.2; sEH activator: 10; CYP2C19 inhib: 66*

How did CCOc1[nH]n(-c2ccccc2)c(=O)c1C=Nc1ccc(Cl)cc1 do in these assays?
CYP2C9 inhib: 1; CYP2C19 activ: 1.2; sEH inh: 12; CYP2C9 act: 1; sEH activator: -13; CYP2C19 inhib: -22

How did CC(=O)c1ccc(NC(=O)CSc2nccn2CCc2ccccc2)cc1 do in these assays?
CYP2C9 inhib: 45; CYP2C19 activ: 0.5; sEH inh: -8; CYP2C9 act: 0.5; sEH activator: 9; CYP2C19 inhib: 53*

Results for COC(=O)[C@@H](NC(=O)NCc1ccco1)C(C)C ?
CYP2C9 inhib: -8; CYP2C19 activ: 0.9; sEH inh: 16; CYP2C9 act: 1.1; sEH activator: -13; CYP2C19 inhib: 6

Results for COC(=O)c1cc(OC)c(OC)cc1NC(=O)CCC1CCCC1 ?
CYP2C9 inhib: -4; CYP2C19 activ: 0.9; sEH inh: 11; CYP2C9 act: 1; sEH activator: -10; CYP2C19 inhib: 11

What do the screens show for `CCCSc1nc(N)c(C#N)c(-c2ccc(C)cc2)c1C#N`?
CYP2C9 inhib: 13; CYP2C19 activ: 1; sEH inh: 6; CYP2C9 act: 0.9; sEH activator: -5; CYP2C19 inhib: 0

What do the screens show for `CCCCc1c(C)c2ccc(OC)c(/C(C)=N\O)c2oc1=O`?
CYP2C9 inhib: 34; CYP2C19 activ: 0.7; sEH inh: 1; CYP2C9 act: 0.7; sEH activator: -1; CYP2C19 inhib: 25

How did CCOC(=O)C1CCN(S(=O)(=O)c2cccc(-c3cn4ccccc4n3)c2)CC1 do in these assays?
CYP2C9 inhib: 38; CYP2C19 activ: 0.7; sEH inh: -9; CYP2C9 act: 0.6; sEH activator: 8; CYP2C19 inhib: 32
